Assay results published in PubChem BioAssay.
Active and inactive are the calls of the source.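 How the source made its calls, unless noted: active means inhibition at or above 50% at 10 µM; inactive means inhibition below 50%.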

Legend:
[1] = inhibitors of TNFa-induced NFkB p65 translocation, primary screen, imaging, HUVEC, MLSMR starter and 10KST1 sets (AID 438;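 active means inhibition above 20% together with a positive visual image hit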;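 further: compound added about 3h40 before a 20 min TNFalpha stimulation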;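 on inhibition: signal is the nuclear over cytoplasmic p65 intensity ratio per well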); conditions: HUVEC TNFa-induced p65 nuclear translocation; cell count: measured here: nuclei count (cytotoxicity indicator), at 2.08 µM; inhibition: at 2 µM, stronger effect = higher value, 0% TNFa-plus-vehicle, 100% no-TNFa wells
[2] = reduction of polyQ htt aggregates in cells – imaging, exon1htt(103Q)mCFP cells, high-content imaging, primary screen (AID 483;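 active means visual image review flags a hit and inhibition of aggregation exceeds 20%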;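 further: compound exposure lasted 3 days before fixation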;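 on nuclei count: percent of the per-plate median nuclei count of sample wells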); conditions: exon1htt(103Q)mCFP cell line, aggregate imaging, at 2 µM; inhibition of aggregation: stronger effect = higher value; nuclei count: measured here: cell count, toxicity
[3] = endothelial E-selectin expression blockers – imaging, HUVEC, immunofluorescence, MLSMR starter and 10KST1 sets, primary screen (AID 487;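 active means visually confirmed hit in the image check and inhibition above 20%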;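 on inhibition: signal is fraction of cell area covered by stained E-selectin grains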;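 on nuclei count: 100% = median nuclei count of all wells on the same plate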); conditions: HUVEC TNFalpha-induced E-selectin immunofluorescence imaging, at 2 µM; inhibition: stronger effect = higher value; nuclei count: measured here: cell number, toxicity
[4] = target: Voltage-gated potassium channel subunit beta-2 (Rattus norvegicus) (UniProt P62483); experiment: inhibitors of rat Kvbeta2 reductase activity – biochemical, NADPH fluorescence, primary screen (AID 622;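 active means fluorescence slope higher than the sample average by over 3 SD, cut at about -0.22 in these data, passing the limit was not always enough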;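 further: slope of raw intensity against log time taken from 70 to 1610 s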); conditions: recombinant KvBeta, 4-cyanobenzaldehyde reduction, at 10 µM, stronger effect = higher value
[5] = target: Voltage-gated potassium channel subunit beta-2 (Rattus norvegicus) (UniProt P62483); experiment: enhancers of rat Kvbeta2 NADPH turnover – biochemical, NADPH fluorescence, primary screen (AID 623;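 active means NADPH fluorescence slope more negative than the mean of all samples by about 3 SD, 99.7% confidence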;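 further: fluorescence intensity change per second fitted from 20 to 320 s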); conditions: Recombinant KvBeta, NADPH fluorescence decrease slope, 10 min; at 10 µM; stronger effect = lower value
[6] = target: Alpha-2C adrenergic receptor (Homo sapiens) (UniProt P18825); experiment: compounds altering alpha2C-coupled GIRK flux – cell-based, HEK293 alpha2C/GIRK1/2, thallium flux, primary screen (AID 624;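 active means fluorescence slope after compound addition differing from the mean of all screened samples at 99.7% confidence, in either direction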;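 further: slope of fluorescence ratio to pre-addition baseline per second over 15 to 24 s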); conditions: thallium flux BTC fluorescence, at 10 µM, actives lie on both sides
[7] = blockers of RIG-like receptor reporter activation – cell-based, Sendai virus stimulus, luciferase, 10K MLSCN set, TLR/RLR signaling modifier project, primary screen (AID 602276); conditions: HEK293 RL24 IRF3 luciferase reporter, at 10 µM, stronger effect = higher value;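 further: firefly luciferase from ISG56 promoter only with Renilla not read in this screen; 0% = Sendai virus plus DMSO and 100% = medium plus DMSO without virus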
[8] = TLR3 IRF3 reporter activation blockers – cell-based, poly I:C stimulus, luciferase, 10K MLSCN set, primary screen (AID 602277;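 active means inhibition of the reporter signal at or above 50%; inactive means inhibition below 50%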); conditions: HEK293-TLR3 RL24 IRF3 luciferase reporter, at 10 µM, stronger effect = higher value

Sequence of Voltage-gated potassium channel subunit beta-2 (Rattus norvegicus) (P62483 whole entry, looked up): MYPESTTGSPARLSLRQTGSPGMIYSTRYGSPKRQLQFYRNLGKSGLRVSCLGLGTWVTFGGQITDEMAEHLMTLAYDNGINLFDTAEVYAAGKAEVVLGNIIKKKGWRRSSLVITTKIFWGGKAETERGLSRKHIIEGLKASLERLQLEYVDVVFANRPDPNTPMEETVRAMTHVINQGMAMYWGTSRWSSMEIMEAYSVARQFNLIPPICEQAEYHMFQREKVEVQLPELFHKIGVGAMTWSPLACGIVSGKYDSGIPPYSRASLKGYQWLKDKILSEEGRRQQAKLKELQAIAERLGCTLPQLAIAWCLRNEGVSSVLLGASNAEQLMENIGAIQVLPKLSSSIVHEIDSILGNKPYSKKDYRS
Sequence of Alpha-2C adrenergic receptor (Homo sapiens) (P18825 whole entry, looked up): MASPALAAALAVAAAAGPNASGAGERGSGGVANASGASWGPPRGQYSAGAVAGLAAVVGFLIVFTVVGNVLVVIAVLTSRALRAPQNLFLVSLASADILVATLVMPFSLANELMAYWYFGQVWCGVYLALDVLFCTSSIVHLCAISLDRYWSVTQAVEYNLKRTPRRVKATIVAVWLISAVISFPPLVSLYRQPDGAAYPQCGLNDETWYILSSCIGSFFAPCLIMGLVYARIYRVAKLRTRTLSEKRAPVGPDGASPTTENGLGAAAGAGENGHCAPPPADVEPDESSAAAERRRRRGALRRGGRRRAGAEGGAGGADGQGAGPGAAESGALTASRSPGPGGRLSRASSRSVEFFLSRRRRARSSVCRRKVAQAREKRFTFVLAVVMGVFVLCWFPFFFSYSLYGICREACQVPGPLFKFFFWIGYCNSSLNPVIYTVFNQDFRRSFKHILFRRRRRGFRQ

SMILES	cell count [1]	inhibition [1]	inhibition of aggregation [2]	nuclei count [2]	inhibition [3]	nuclei count [3]	fluorescence slope [4]	NADPH fluorescence slope [5]	slope [6]	inhibition [7]	inhibition [8]
Cc1ccccc1Cn1ccc(NC(=O)c2cnn3c(C(F)(F)F)cc(-c4ccco4)nc23)n1	568	-3.8% (inactive)	10.6% (inactive)	96.8%	-7.4% (inactive)	99.2%	-0.613 (inactive)	-5.8e-05 (inactive)	0.00253 (inactive)	19.2% (inactive)	32% (inactive)
COCc1nnc(NS(=O)(=O)c2ccc(Br)cc2)s1	757	-12.1% (inactive)	13.5% (inactive)	102%	30.4% (inactive)	90.2%	-0.362 (inactive)	4.4e-05 (inactive)	0.00659 (inactive)	18.1% (inactive)	19.6% (inactive)
CCOc1ccc(CCN2C(=O)C3C4C=CC(C4)C3C2=O)cc1OCC (stereo not drawn)	626	2.9% (inactive)	-33.6% (inactive)	134%	-51.4% (inactive)	112%	-0.551 (inactive)	-1.1e-05 (inactive)	0.00791 (inactive)	16.8% (inactive)	36.6% (inactive)
CCOc1ccccc1C1CC(c2ccc(Br)cc2)Nc2nc(N)nn21 (stereo not drawn)	593	6.9% (inactive)	19.2% (inactive)	94.5%	-14.1% (inactive)	107%	-0.512 (inactive)	-4.3e-05 (inactive)	0.0067 (inactive)	18.7% (inactive)	33.7% (inactive)
COc1ccc(C2C=C(c3ccccc3)Nc3ncnn32)cc1 (stereo not drawn)	558	-20.9% (inactive)	-12.6% (inactive)	105%	-15.1% (inactive)	110%	-0.0904 (active)	4.2e-06 (inactive)	0.00603 (inactive)	5.64% (inactive)	-14.5% (inactive)
COc1ccc(C)cc1NC(=O)CCN1CCCC1	257	-1.2% (inactive)	7.8% (inactive)	87.6%	6.5% (inactive)	109%	-0.442 (inactive)	-3.8e-06 (inactive)	0.00559 (inactive)	15.3% (inactive)	16.2% (inactive)
Cc1cccc(NC(=O)CC2NC3CCCCC3NC2=O)c1 (stereo not drawn)	384	-4.8% (inactive)	-8.2% (inactive)	81%	6.9% (inactive)	106%	-0.358 (inactive)	-2.9e-05 (inactive)	0.00297 (inactive)	13.5% (inactive)	14.2% (inactive)
CC1(C)CC(=O)C(CC(=O)NC(=O)NCc2ccccc2)=C(O)C1	462	3.4% (inactive)	0.1% (inactive)	102%	-65.4% (inactive)	99.2%	-0.501 (inactive)	1e-05 (inactive)	0.00433 (inactive)	-1.73% (inactive)	7.39% (inactive)
CN1CCc2c(sc3c2C(=O)NC(c2cccc(OC(=O)c4cccs4)c2)N3)C1 (stereo not drawn)	497	-2.5% (inactive)	-4.1% (inactive)	101%	-21.9% (inactive)	108%	-0.422 (inactive)	-4.2e-05 (inactive)	0.00392 (inactive)	-5.69% (inactive)	10.3% (inactive)
COC(=O)Cn1c(=NC(=O)CSCC(=O)Nc2cc(C)on2)sc2ccccc21	610	-6.9% (inactive)	2.6% (inactive)	112%	1.2% (inactive)	111%	-0.417 (inactive)	-6.3e-05 (inactive)	0.00506 (inactive)	11.1% (inactive)	28.1% (inactive)
COc1ccc(CCNC(=O)c2cc(C(C)C)on2)cc1OC	825	9.2% (inactive)	-27% (inactive)	102%	2.8% (inactive)	110%	-0.567 (inactive)	-1.2e-05 (inactive)	0.00632 (inactive)	2.63% (inactive)	18.2% (inactive)
O=C(C1CCCN1S(=O)(=O)c1cccc2cccnc12)N1CCn2c1nc1ccccc12 (stereo not drawn)	626	-1.1% (inactive)	-15.8% (inactive)	117%	-28.6% (inactive)	124%	-0.63 (inactive)	-1.3e-05 (inactive)	0.00657 (inactive)	8.59% (inactive)	21.7% (inactive)
Cc1ccc(S(=O)(=O)N2CCN(C(=O)c3cc(=O)[nH]c4ccccc34)CC2)c(C)c1	539	-11.9% (inactive)	-23.6% (inactive)	100%	5.3% (inactive)	162%	-0.5 (inactive)	-2.6e-05 (inactive)	0.00525 (inactive)	17.3% (inactive)	31% (inactive)
CC(=O)NCc1ccc(C(=O)CSc2nnc(-c3ccncc3)n2Cc2ccccc2)o1	461	-1.1% (inactive)	16.2% (inactive)	96%	-25.7% (inactive)	127%	-0.59 (inactive)	-5.8e-05 (inactive)	0.00604 (inactive)	12.6% (inactive)	20.5% (inactive)
Cc1cc(C)c2c(n1)nn1c(NCCCN3CCOCC3)cc(C)nc21	484	-4.5% (inactive)	11.5% (inactive)	119%	-19.1% (inactive)	114%	-0.509 (inactive)	-1.9e-05 (inactive)	0.00545 (inactive)	8.42% (inactive)	21.2% (inactive)
Cc1cc(C)c(NC(=O)CSc2nc3c(c(=O)n2C)SC(C)C3)c(C)c1 (stereo not drawn)	700	2.9% (inactive)	-5.9% (inactive)	102%	-22% (inactive)	120%	-0.565 (inactive)	-3.2e-05 (inactive)	0.00653 (inactive)	-19.3% (inactive)	-13.4% (inactive)
COc1ccc(S(=O)(=O)NCC(c2cccnc2)N2CCN(C)CC2)cc1C (stereo not drawn)	600	-1.8% (inactive)	-1.7% (inactive)	84.8%	2% (inactive)	105%	-0.586 (inactive)	-1.6e-05 (inactive)	0.00609 (inactive)	4.66% (inactive)	29.1% (inactive)
COCCNC(=O)c1ccc(CS(=O)(=O)c2c(Cl)cccc2Cl)o1	462	-6.8% (inactive)	22.9% (inactive)	103%	-46.3% (inactive)	112%	-0.428 (inactive)	2.4e-05 (inactive)	0.00478 (inactive)	-1.52% (inactive)	24.5% (inactive)
CN(C)c1cccc(C(=O)OCC(=O)NCc2ccco2)c1	806	-12.9% (inactive)	5.8% (inactive)	85.3%	9.6% (inactive)	97.5%	-0.603 (inactive)	3e-05 (inactive)	0.0074 (inactive)	10.8% (inactive)	5.69% (inactive)
Cc1ccc(S(=O)(=O)CCC(=O)Nc2ccc3c(c2)OCO3)cc1	666	-12.2% (inactive)	-1.1% (inactive)	131%	-26.9% (inactive)	115%	-0.587 (inactive)	-6.2e-05 (inactive)	0.00603 (inactive)	-0.686% (inactive)	12.3% (inactive)
COc1ccc(-c2nnc(SCC(=O)N3CCCCC3)o2)cc1OC	670	-1.6% (inactive)	5.7% (inactive)	120%	-85.6% (inactive)	123%	-0.543 (inactive)	-9.6e-06 (inactive)	0.00656 (inactive)	3.05% (inactive)	15.9% (inactive)
CC(NS(=O)(=O)c1ccc(OCC(=O)N2CCOCC2)c(Cl)c1)c1ccccc1 (stereo not drawn)	338	-6.5% (inactive)	0.2% (inactive)	104%	-51.1% (inactive)	76.7%	-0.409 (inactive)	-3.1e-05 (inactive)	0.00508 (inactive)	18.7% (inactive)	12.4% (inactive)
O=C(CN1C(=O)c2ccccc2S1(=O)=O)Nc1ccc(S(=O)(=O)N2CCCCCC2)cc1	727	-2.6% (inactive)	-11.1% (inactive)	99.9%	-91.2% (inactive)	107%	-0.489 (inactive)	-5.4e-05 (inactive)	0.00568 (inactive)	4.06% (inactive)	19.5% (inactive)
CCC12CN3CC(CC)(CN(C1)C3c1ccc(OC(C)C)cc1)C2=O (stereo not drawn)	692	12.1% (inactive)	10.5% (inactive)	93.2%	-15.2% (inactive)	94.3%	-0.528 (inactive)	-0.000143 (inactive)	0.0058 (inactive)	8.78% (inactive)	15.9% (inactive)
COCC(C)NC(=O)CCS(=O)(=O)c1nc(-c2ccc(OC)cc2)cc(C(F)(F)F)n1 (stereo not drawn)	638	7.9% (inactive)	2.6% (inactive)	96.3%	-37.9% (inactive)	192%	-0.323 (inactive)	-2.1e-05 (inactive)	0.00386 (inactive)	17.7% (inactive)	1.39% (inactive)
COC1CCCCC1NS(=O)(=O)c1ccccc1 (stereo not drawn)	317	1.4% (inactive)	12.2% (inactive)	113%	19.4% (inactive)	114%	-0.312 (inactive)	-3.1e-06 (inactive)	0.00597 (inactive)	11.1% (inactive)	27.4% (inactive)
O=C(CN(CC1CCCO1)C(=O)CCC(=O)Nc1ccccn1)NCC1CCCO1 (stereo not drawn)	634	-1.6% (inactive)	-13.7% (inactive)	122%	-8.5% (inactive)	122%	-0.421 (inactive)	-3e-05 (inactive)	0.00568 (inactive)	13.4% (inactive)	15.3% (inactive)
O=C(CSCc1cccc(F)c1)N1CCN(c2ccccc2)CC1	545	-14.3% (inactive)	33.7% (inactive)	68.7%	-66.2% (inactive)	123%	-0.398 (inactive)	-5.3e-05 (inactive)	0.00288 (inactive)	-32.3% (inactive)	-145% (inactive)
